This passage reports composite z-score and z-score results from PubChem BioAssay.

The source made the active and inactive calls.

Experiment [1] deals with Plasmodium falciparum Sir2 (PF13_0152, Sir2A). Briefly: pfSir2 binders on small-molecule microarrays, primary screen, biochemical, small-molecule microarray, 635 nm fluorescence (AID 1098).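 Also: score merges spot fluorescence intensity with its signal-to-noise ratio.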 To be noted: small-molecule microarray binding, fluorescence 635 nm; higher = more signal.
Experiment [2] in a line: small-molecule microarray binders of probe aDKK1, primary screen, biochemical, biotinylated probe, 635/667 nm fluorescence (AID 1099).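 Also: score merges 667nm spot fluorescence with signal to noise across triplicate slides.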 To be noted: higher = more signal.
Experiment [3] is described as follows: small-molecule microarray binders of probe aCHRDL2, primary screen, biochemical, biotinylated probe, 635/667 nm fluorescence (AID 1100). To be noted: higher = more signal.
The nature of experiment [4]: splicing luciferase reporter signal modulators, primary screen, spliceosome inhibition project, cell-based, HEK293, splice +/- reporter (AID 1101).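 Also: HEK293 cells carrying a splicing-competent luciferase reporter gene; test concentration not given here.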 To be noted: luminescence, 24 h, higher = more signal, called active from +8 up or from −8 down.
Experiment [5] has as its target Fibroblast growth factor 10 (Homo sapiens) (UniProt O15520). As to the kind of experiment: FGF10 binders on small-molecule microarrays, primary screen, biochemical, small-molecule microarray, 635 nm fluorescence (AID 1102). To be noted: FGF10 binding, fluorescence 635 nm, higher = more signal.
Experiment [6] relates to glycogen synthase kinase-3 (GSK3A per assay name; protocol says GSK3B). As to the kind of experiment: GSK3 binders on small-molecule microarrays, primary screen, biochemical, small-molecule microarray, 635 nm fluorescence, GSK3A (AID 1103). Also: the record names both GSK3A and GSK3B. To be noted: small-molecule microarray binding, fluorescence 635 nm; higher = more signal.
Experiment [7] addresses Epidermal growth factor receptor (Homo sapiens) (UniProt P00533). Briefly: EGFR binders on small-molecule microarrays, primary screen, biochemical, small-molecule microarray, 635 nm fluorescence (AID 1104).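 Also: score merges 667 nm emission intensity with spot signal to noise over triplicate slides.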 The following applies: EGFR binding, higher = more signal.
Experiment [8] has as its target Follistatin-related protein 3 (Homo sapiens) (UniProt O95633). Briefly: FSTL3 binders on small-molecule microarrays, primary screen, biochemical, small-molecule microarray, 635 nm fluorescence (AID 1105).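 Also: score merges emission near 667 nm and signal to noise per printed spot across three slides.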 The following applies: FSTL3 binding, higher = more signal.
In experiment [9] the target is Dickkopf-related protein 1 (Homo sapiens) (UniProt O94907). As to the kind of experiment: DKK1 binders on small-molecule microarrays, primary screen, biochemical, small-molecule microarray, 635 nm fluorescence scan (AID 1106).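 Also: score merges emission near 667 nm with signal to noise over three replicate slides.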 The following applies: DKK1 binding, higher = more signal.
In experiment [10] the test system is Inhibin beta A chain (activin A). As to the kind of experiment: INHBA (activin A) binders on microarrays, primary screen, biochemical, small-molecule microarray, 635 nm fluorescence scan (AID 1107).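 Also: mouse activin A protein probed at 4.33 µg/mL on printed slides; score merges bound-protein fluorescence near 667 nm with spot signal-to-noise.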 The following applies: small-molecule microarray binding, higher = more signal.
Experiment [11] relates to Human papillomavirus type 1a protein E7 (residues 44-93). As to the kind of experiment: HPV1a E7 fragment binders on microarrays, primary screen, biochemical, small-molecule microarray, residues 44-93, 635 nm fluorescence (AID 1108).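 Also: E7 fragment applied at 1 µg/mL in TBST for 1 h at 4 C; score combines spot fluorescence with its signal to noise ratio.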 To be noted: small-molecule microarray binding, fluorescence 635 nm; higher = more signal.
Experiment [12] in a line: modulators of HCV replicon luciferase signal, primary screen, HCV replication inhibitor project, Huh7 cells, luciferase reporter (AID 1109).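 Also: huh7 hepatoma cells harbouring a luciferase neomycin HCV replicon reporter; luciferase luminescence as measure of HCV replicon replication; test concentration not given here.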 To be noted: 48 h, higher = more signal.
Experiment [13] has as its target Left-right determination factor 2 (Homo sapiens) (UniProt O00292). Briefly: LEFTY2 binders on small-molecule microarrays, primary screen, biochemical, small-molecule microarray, 635 nm fluorescence scan (AID 1110). To be noted: LEFTY2 binding, higher = more signal.
Experiment [14] addresses Calmodulin-1 (Homo sapiens) (UniProt P0DP23). Briefly: CALM1 binders on microarrays, EGTA buffer, profiling panel, biochemical, small-molecule microarray, Cy5-labelled CALM1 (AID 1111).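 Also: labelled calmodulin applied in Tris saline Tween buffer holding calcium plus EGTA and DTT.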 The following applies: Cy5-CALM1 binding fluorescence, higher = more signal.
Experiment [15] shares this target. As to the kind of experiment: calcium-bound CALM1 binders on microarrays, profiling panel, artefact control for SMM control-protein annotation, biochemical, small-molecule microarray, Cy5-labelled CALM1, plus calcium (AID 1112).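 Also: score merges spot fluorescence with signal to noise from triplicate slides.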 The following applies: Cy5-CALM1 binding fluorescence, higher = more signal.
The nature of experiment [16]: small-molecule microarray binders of probe aWnt5a, primary screen, biochemical, biotinylated probe, 635/667 nm fluorescence (AID 1113).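 Also: score merges 667 nm fluorescence intensity with signal-to-noise per printed feature.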 The following applies: higher = more signal.
A short description of experiment [17]: small-molecule microarray binders of probe aShh, primary screen, biochemical, biotinylated probe, 635/667 nm fluorescence (AID 1114).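 Also: probe is biotin-labelled aShh protein from a stem cell growth factor screen; measures binding of labelled protein to compounds printed on the slide; score merges feature fluorescence at 667 nm with signal-to-noise.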 The following applies: higher = more signal.
Experiment [18] in a line: small-molecule microarray binders of probe aNog, primary screen, biochemical, biotinylated probe, 635/667 nm fluorescence (AID 1115).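 Also: probe is biotinylated aNog protein used at 0.15 µg/mL for 1 h at 4 C; z-score combines 667 nm fluorescence of each spot with its signal to noise.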 To be noted: higher = more signal.
Experiment [19] concerns the target Torsin-1A-interacting protein 1 (Homo sapiens) (UniProt Q5JTV8). Briefly: LAP1 binders from COS7 cell lysate, primary screen, small-molecule microarray, 635/667 nm fluorescence (AID 1116). The following applies: COS7-hLAP1 lysate binding, 635 nm fluorescence, higher = more signal.
For experiment [20], the target named is Alpha-bungarotoxin (Bungarus multicinctus) (UniProt P60615). Briefly: alpha-bungarotoxin binders on microarray, profiling panel, artefact control for SMM control protein annotation, biochemical, small-molecule microarray, Alexa647 label, 635/667 nm fluorescence (AID 1117). To be noted: alpha-BTX-A647 binding fluorescence, higher = more signal.
Alpha-bungarotoxin (Bungarus multicinctus), sequence (P60615 whole entry, looked up): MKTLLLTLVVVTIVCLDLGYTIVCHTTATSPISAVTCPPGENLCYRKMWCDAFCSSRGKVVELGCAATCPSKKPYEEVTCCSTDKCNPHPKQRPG

Dickkopf-related protein 1 (Homo sapiens), sequence (O94907 whole entry, looked up): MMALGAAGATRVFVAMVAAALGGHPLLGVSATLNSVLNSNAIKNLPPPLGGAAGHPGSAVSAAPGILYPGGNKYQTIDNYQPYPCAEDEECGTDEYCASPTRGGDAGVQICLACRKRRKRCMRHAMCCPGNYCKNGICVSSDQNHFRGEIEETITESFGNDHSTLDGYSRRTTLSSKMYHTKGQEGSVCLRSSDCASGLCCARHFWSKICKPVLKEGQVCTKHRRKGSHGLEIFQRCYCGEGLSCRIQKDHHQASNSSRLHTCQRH
Left-right determination factor 2 (Homo sapiens), sequence (O00292 whole entry, looked up): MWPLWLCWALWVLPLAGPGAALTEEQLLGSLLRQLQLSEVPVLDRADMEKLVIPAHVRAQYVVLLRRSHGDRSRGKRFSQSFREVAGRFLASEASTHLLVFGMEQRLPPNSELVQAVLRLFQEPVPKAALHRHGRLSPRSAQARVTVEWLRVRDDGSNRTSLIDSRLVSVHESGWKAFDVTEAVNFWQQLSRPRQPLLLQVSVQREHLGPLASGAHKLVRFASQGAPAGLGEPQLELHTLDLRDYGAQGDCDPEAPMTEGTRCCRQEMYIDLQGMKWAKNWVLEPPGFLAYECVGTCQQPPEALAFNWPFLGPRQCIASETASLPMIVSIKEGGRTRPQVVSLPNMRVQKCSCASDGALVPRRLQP
Epidermal growth factor receptor (Homo sapiens), sequence (P00533 whole entry, looked up): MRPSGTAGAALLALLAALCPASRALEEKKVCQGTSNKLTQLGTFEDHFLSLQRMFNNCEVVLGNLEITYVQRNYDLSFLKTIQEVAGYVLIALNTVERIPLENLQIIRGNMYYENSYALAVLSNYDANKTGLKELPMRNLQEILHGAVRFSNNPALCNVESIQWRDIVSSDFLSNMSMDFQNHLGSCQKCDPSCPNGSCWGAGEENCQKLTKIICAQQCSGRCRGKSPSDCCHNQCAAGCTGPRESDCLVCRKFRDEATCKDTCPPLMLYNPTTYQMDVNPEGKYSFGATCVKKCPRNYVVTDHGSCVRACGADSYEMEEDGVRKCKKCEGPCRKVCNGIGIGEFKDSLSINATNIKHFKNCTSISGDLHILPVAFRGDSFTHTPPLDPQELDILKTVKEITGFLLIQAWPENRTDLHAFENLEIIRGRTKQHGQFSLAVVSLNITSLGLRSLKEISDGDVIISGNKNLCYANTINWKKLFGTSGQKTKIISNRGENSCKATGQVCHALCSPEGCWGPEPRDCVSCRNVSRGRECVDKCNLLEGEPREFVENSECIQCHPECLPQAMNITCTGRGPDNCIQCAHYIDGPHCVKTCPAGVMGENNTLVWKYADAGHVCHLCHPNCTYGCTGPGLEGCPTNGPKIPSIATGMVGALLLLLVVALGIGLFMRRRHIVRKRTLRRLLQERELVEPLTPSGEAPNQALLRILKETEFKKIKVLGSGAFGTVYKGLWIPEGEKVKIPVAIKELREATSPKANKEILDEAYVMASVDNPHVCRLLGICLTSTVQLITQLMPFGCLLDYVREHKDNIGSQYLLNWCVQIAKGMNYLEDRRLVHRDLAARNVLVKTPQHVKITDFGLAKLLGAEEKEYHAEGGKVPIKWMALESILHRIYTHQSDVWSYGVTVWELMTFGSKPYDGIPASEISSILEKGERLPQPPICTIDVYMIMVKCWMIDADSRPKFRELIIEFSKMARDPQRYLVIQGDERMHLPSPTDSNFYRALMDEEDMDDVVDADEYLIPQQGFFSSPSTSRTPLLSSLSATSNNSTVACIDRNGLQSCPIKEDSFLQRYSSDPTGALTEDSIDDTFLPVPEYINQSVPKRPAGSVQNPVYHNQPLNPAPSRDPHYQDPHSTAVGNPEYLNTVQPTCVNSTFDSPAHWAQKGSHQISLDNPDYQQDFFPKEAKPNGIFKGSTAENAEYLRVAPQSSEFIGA
Follistatin-related protein 3 (Homo sapiens), sequence (O95633 whole entry, looked up): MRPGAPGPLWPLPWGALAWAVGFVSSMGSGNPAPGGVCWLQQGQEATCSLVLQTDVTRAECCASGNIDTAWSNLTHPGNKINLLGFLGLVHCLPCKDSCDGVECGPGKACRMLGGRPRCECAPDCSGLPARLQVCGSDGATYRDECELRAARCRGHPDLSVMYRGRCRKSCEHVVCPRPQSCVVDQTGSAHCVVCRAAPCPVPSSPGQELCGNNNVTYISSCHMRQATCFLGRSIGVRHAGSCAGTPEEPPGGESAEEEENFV
Fibroblast growth factor 10 (Homo sapiens), sequence (O15520 whole entry, looked up): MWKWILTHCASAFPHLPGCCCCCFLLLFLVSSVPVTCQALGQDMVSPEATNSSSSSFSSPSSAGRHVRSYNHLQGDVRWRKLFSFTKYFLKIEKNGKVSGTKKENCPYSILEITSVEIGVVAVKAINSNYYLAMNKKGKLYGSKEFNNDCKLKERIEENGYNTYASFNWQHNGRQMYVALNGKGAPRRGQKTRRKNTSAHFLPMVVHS
Torsin-1A-interacting protein 1 (Homo sapiens), sequence (Q5JTV8 whole entry, looked up): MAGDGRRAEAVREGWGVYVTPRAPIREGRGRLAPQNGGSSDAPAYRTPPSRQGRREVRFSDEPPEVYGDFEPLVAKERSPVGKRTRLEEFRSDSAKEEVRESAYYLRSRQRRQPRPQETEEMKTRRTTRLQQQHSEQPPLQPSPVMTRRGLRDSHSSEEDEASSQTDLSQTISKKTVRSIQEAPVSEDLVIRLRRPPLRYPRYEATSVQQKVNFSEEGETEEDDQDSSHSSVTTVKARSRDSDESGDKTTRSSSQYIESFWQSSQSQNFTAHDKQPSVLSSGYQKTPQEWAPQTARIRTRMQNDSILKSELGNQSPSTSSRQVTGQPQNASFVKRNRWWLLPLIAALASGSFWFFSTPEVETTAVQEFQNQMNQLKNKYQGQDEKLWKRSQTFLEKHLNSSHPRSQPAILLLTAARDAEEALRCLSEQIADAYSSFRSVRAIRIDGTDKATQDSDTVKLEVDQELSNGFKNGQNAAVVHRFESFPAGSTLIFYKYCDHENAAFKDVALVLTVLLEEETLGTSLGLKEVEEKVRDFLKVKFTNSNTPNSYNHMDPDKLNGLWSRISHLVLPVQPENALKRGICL

`CC(=O)NCCCC[C@@H]1NC(=O)[C@H]2C[C@@H](C(=O)NCCCCCCNC(=O)CS)[C@@H](c3cccc(OCCO)c3)N2C1=O`: the composite z-score in [1] is 1.72; in experiment [2], -0.11; in experiment [3], 0.642; in experiment [5], 0.816; in experiment [6], 1.15; in experiment [7], -0.316. For the same compound, the composite z-score in experiment [8] was 0.225; in experiment [9], 0.363; in experiment [10] it was 0.339; in experiment [11], 1.05; in experiment [13] it was -0.0449; in [14] it was 0.83. Further, the composite z-score in experiment [15] is 0.395; in experiment [16] it was 0.127; in [17], 0.0444; in experiment [18], -0.0926; in experiment [19] it was 2.1; in experiment [20], 0.298. Further, the z-score in experiment [4] is -0.662 (inactive); in experiment [12] it was -0.199.

Take `COc1ccc([Si](C)(C)[C@H]2[C@H](CCO)O[C@@]3(C(=O)N(Cc4ccc(NC(=O)[C@H](C)O)cc4)c4ccccc43)[C@@H]2C)cc1`: the composite z-score in experiment [1] amounted to 0.931; in experiment [2], 0.162; in experiment [3], 0.193; in experiment [5], 1.14; in [6], 1.07; in experiment [7] it was 0.161. The composite z-score in experiment [8] was found to be 0.0961; in [9], 0.156; in [10], 0.531; in experiment [11], 1.42; in experiment [13] it was 0.378; in [14] it was 1.19. The composite z-score is 0.0314 in experiment [15]; -0.105 in experiment [16]; 0.318 in [17]; 0.686 in experiment [18]; 0.989 in experiment [19]; 1.24 in experiment [20]. In addition, the z-score in experiment [4] is -2.32 (inactive); in experiment [12] it was -5.22.

As for `CC(=O)c1ccc(C(O)C2C=CC3C(=O)N(c4ccccc4)C(=O)C3N2Nc2ccc(C(C)C)cc2)cc1` (stereo not given), the composite z-score was determined as 0.696 in [1]; 1.46 in [2]; 0.865 in experiment [3]; 1.01 in experiment [5]; 0.806 in experiment [6]; 0.314 in experiment [7]. In addition, the composite z-score is 1.25 in [8]; -0.0216 in experiment [9]; 1.05 in experiment [10]; 0.637 in [11]; 0.438 in experiment [13]; 0.889 in experiment [14]. Moreover, the composite z-score is 0.0603 in experiment [15]; -0.0519 in experiment [16]; 0.0278 in experiment [17]; 1.7 in [18]; 0.415 in [19]; 0.859 in experiment [20]. The z-score in experiment [4] was -0.385 (inactive); in [12], -0.674.

Take `COCCOC(=O)N1C(=O)[C@@]2(c3cc(C#CCC(C(=O)OC)C(=O)OC)ccc31)[C@H](c1ccc(O)cc1)N1[C@H](c3ccccc3)[C@H](c3ccccc3)OC(=O)[C@H]1[C@@H]2C(=O)Nc1nc2ccccc2s1`: the composite z-score was 1.54 in [1]; 0.595 in experiment [2]; 0.481 in experiment [3]; 0.972 in experiment [5]; 1.27 in experiment [6]; 0.594 in experiment [7]. Further, the composite z-score in [8] was found to be 1.38; in experiment [9] it was 0.91; in experiment [10], 1.11; in [11] it was 1.11; in experiment [13], 0.616; in experiment [14], 1.38. The composite z-score was -0.563 in [15]; -0.0684 in [16]; -0.017 in [17]; 0.112 in experiment [18]; 0.83 in [19]; 2.23 in experiment [20]. Moreover, the z-score was -1.12 (inactive) in experiment [4] and -0.149 in experiment [12].

As for `O=C(NC1CC1)[C@@H]1c2ccccc2C(=O)N(CC23CC4CC(CC(C4)C2)C3)[C@H]1c1ccc(CO)cc1`, the composite z-score in experiment [1] was 0.728; in experiment [2], -0.226; in [3] it was -0.0162; in [5] it was 1.41; in experiment [6], 1.32; in [7] it was 1.03. Also, the composite z-score in [8] stood at 1.43; in experiment [9], 1.28; in experiment [10], 0.372; in experiment [11], 1.36; in experiment [13] it was 1.13; in experiment [14] it was 0.609. Further, the composite z-score was -0.657 in experiment [15]; -0.096 in experiment [16]; -0.138 in experiment [17]; -0.541 in experiment [18]; 0.755 in experiment [19]; 0.428 in experiment [20]. The z-score in experiment [4] was -0.724 (inactive); in experiment [12], -1.22.

Regarding `N#Cc1ccc(NN2C(C(O)C3CC=CCC3)C=CC3C(=O)N(c4ccccc4)C(=O)C32)cc1` (stereo not given), the composite z-score in [1] turned out to be 0.602; in experiment [2], 0.417; in experiment [3], 0.728; in experiment [5], 1.09; in experiment [6], 0.79; in [7], 1.44. Also, the composite z-score in experiment [8] was 1.38; in [9], -0.141; in experiment [10], 1.25; in experiment [11], 1.48; in experiment [13] it was 0.0779; in [14], 0.0301. The composite z-score in [15] is -0.753; in experiment [16], -0.13; in [17], 0.0639; in experiment [18], 0.313; in experiment [19], 0.102; in [20], 1.17. Also, the z-score is 1.6 (inactive) in [4] and -0.137 in [12].
